Among the data in PubChem BioAssay (EPA / NIEHS) are outcome and AC50 values, retold here.

Read-out in test [1]: Intercellular Adhesion Molecule 1 (ICAM1), ICAM1 (gene 3383)
The test can be described thus: BSK_hDFCGF_ICAM1: BioMAP Diversity Plus: hDFCGF Assay for Intercellular Adhesion Molecule 1 (ICAM1) Biomarker Activity (AID 2284287). To be noted: primary human foreskin fibroblasts. Summed up: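 ICAM-1 ELISA readout 24 h after dosing, DMSO as baseline, in human dermal foreskin fibroblast cultures. Cytotoxicity checked in parallel wells by SRB staining (0.1% SRB, 10% TCA fixation, 560 nm).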

Read-out in another test: CD40, CD40 (gene 958)
The test can be described thus: BSK_IMphg_CD40: BioMAP Diversity Plus: IMphg Assay for CD40 Biomarker Activity (AID 2284288). The conditions noted are these: primary human endothelial cells with macrophages. In a few lines:
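ELISA read-out of cell-surface CD40 at 24 h in human venular endothelial cell/macrophage co-cultures. Activity fitted in the positive direction against DMSO; parallel SRB staining (560 nm) gauges overt cytotoxicity.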

Read-out in test [2]: TIMP metallopeptidase inhibitor 2 (TIMP2), TIMP2 (gene 7077)
The test can be described thus: BSK_hDFCGF_TIMP2: BioMAP Diversity Plus: hDFCGF Assay for TIMP metallopeptidase inhibitor 2 (TIMP2) Biomarker Activity (AID 2284289). The conditions noted are these: primary human foreskin fibroblasts. Summed up:
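Primary human foreskin fibroblasts in the hDFCGF system, dosed for 24 h; TIMP-2 level measured by ELISA, fitted in the positive direction against DMSO; cytotoxicity checked in parallel by sulforhodamine B total protein staining.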

Read-out in test [3]: Interleukin-1 alpha (IL1a), IL1A (gene 3552)
Kind of test: BSK_IMphg_IL1a: BioMAP Diversity Plus: IMphg Assay for Interleukin-1 alpha (IL1a) Biomarker Activity (AID 2284290). The conditions noted are these: primary human endothelial cells with macrophages. Summed up: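 IL-1α is quantified by ELISA at 24 h in the endothelial/macrophage IMphg co-culture, with gain of signal fitted relative to DMSO. Parallel SRB total-protein staining flags overt toxicity.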

Read-out in test [4]: E-selectin (Homo sapiens) (UniProt P16581)
The test can be described thus: BSK_IMphg_ESelectin: BioMAP Diversity Plus: IMphg Assay for Eselectin Biomarker Activity (AID 2284291). To be noted: primary human endothelial cells with macrophages. In a few lines:
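Analysed against DMSO baseline in the positive fitting direction, this endpoint is an ELISA read of E-selectin. It comes from human venular endothelial cells co-cultured with macrophages, sampled 24 h post-dose.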

A short description of test [5]: BSK_IMphg_SRB: Viability Assessment in the BioMAP Diversity Plus: IMphg Assay (AID 2284292).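 Note: measured one day after compound addition.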 The conditions noted are these: primary human endothelial cells with macrophages. Summed up: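 SRB viability endpoint: cultures of human endothelial cells plus macrophages fixed with 10% TCA, stained with 0.1% SRB, read at 560 nm 24 h post-dosing. Only gain-of-signal fitted, relative to DMSO.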

Read-out in test [6]: Macrophage colony-stimulating factor (MCSF), CSF1 (gene 1435)
The test can be described thus: BSK_IMphg_MCSF: BioMAP Diversity Plus: IMphg Assay for Macrophage colony-stimulating factor (MCSF) Biomarker Activity (AID 2284293). To be noted: primary human endothelial cells with macrophages. Summed up: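 M-CSF was measured by ELISA in human venular endothelial cell/macrophage co-cultures dosed for 24 hours. Sulforhodamine B staining of parallel cultures assessed cytotoxicity; data fitted against DMSO baseline.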

Test [7] is described as follows: BSK_IMphg_SRB.Mphg: Macrophage Viability Assessment in the BioMAP Diversity Plus: IMphg Assay (AID 2284295). To be noted: primary human endothelial cells with macrophages. Summed up:
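Cytotoxicity read-out: parallel cultures fixed with 10% TCA, stained with 0.1% sulforhodamine B, read at 560 nm. System combines venular endothelium and macrophages; sampled 24 h post-dosing, fitted positively relative to DMSO control.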

Read-out in test [8]: Thrombomodulin, THBD (gene 7056)
Kind of test: BSK_LPS_Thrombomodulin: BioMAP Diversity Plus: LPS Assay for Thrombomodulin Biomarker Activity (AID 2284296). To be noted: primary human HUVEC with PBMC. Summed up:
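Thrombomodulin on the surface of LPS-activated endothelial/PBMC co-cultures was quantified by ELISA at 24 hours post-dosing, with DMSO as baseline. Parallel SRB total-protein staining flagged overt cytotoxicity.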

Read-out in the next test: CD69, CD69 (gene 969)
Kind of test: BSK_LPS_CD69: BioMAP Diversity Plus: LPS Assay for CD69 Biomarker Activity (AID 2284303). The conditions noted are these: primary human HUVEC with PBMC. In a few lines: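 CD69 surface levels were read by ELISA after 24 h chemical treatment of an LPS-stimulated HUVEC plus PBMC co-culture; positive-direction fit against DMSO vehicle.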

A short description of test [9]: IUF_NPC2c_oligodendrocyte_migration_120hr: Leibniz Research Institute for Environmental Medicine (IUF) 120-hour Neural Progenitor Cell Migration Assay for Oligodendrocyte Migration (NPC2c) (AID 2284297).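 Note: O4-positive oligodendrocyte migration distance divided by radial glia migration distance.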 Summed up: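 Using fetal brain neural progenitor spheres differentiating in N2 medium at 37C, compounds were present for 120 h. Oligodendrocyte migration distance, normalized to radial glia migration, was measured from imaged O4 staining.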

Test [10] is described as follows: IUF_NPC2a_radial_glia_migration_120hr: Leibniz Research Institute for Environmental Medicine (IUF) 120-hour Neural Progenitor Cell Migration Assay for Radial Glia Migration (NPC2a) (AID 2284298). Summed up: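 Exposure of 0.3 mm primary hNPC spheres runs day 0 to 120 h with a half-volume medium change at day 3. Fixed cells get Hoechst staining; high-content analysis of nuclear positions yields radial glia migration distance per well, compared against DMSO controls.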

Test [11] can be described thus: IUF_NPC2a_radial_glia_migration_72hr: Leibniz Research Institute for Environmental Medicine (IUF) 72-hour Neural Progenitor Cell Migration Assay for Radial Glia Migration (NPC2a) (AID 2284299). Summed up: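 Spheres of human primary neural progenitors migrate on poly-D-lysine/laminin under compound exposure at 37C, 5% CO2. The 72 h radial glia migration distance comes from brightfield images, measured manually.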

Test [12] in a line: IUF_NPC2b_neuronal_migration_120hr: Leibniz Research Institute for Environmental Medicine (IUF) 120-hour Neural Progenitor Cell Migration Assay for Neuron Migration (NPC2b) (AID 2284300). Summed up:
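Fetal human NPC spheres migrate on PDL/laminin during 120 h compound treatment; neuronal migration distance, glia-normalized, scored versus DMSO control.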

A short description of test [13]: IUF_NPC3_neuronal_differentiation_120hr: Leibniz Research Institute for Environmental Medicine (IUF) 120-hour Neuronal Differentiation Assay (NPC3) (AID 2284301). Summed up:
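hNPC spheres, PDL/laminin, DMEM/F12 3:1 + 1% N2, 37C, 5% CO2; 7 concentrations + solvent control, 5 d exposure, half-change day 3. Fix 120 h; TUBB3/Hoechst ICC, CNN neuron calling; % neurons vs nuclei, DMSO-normalized.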

Test [14] can be described thus: IUF_NPC4_neurite_length_120hr: Leibniz Research Institute for Environmental Medicine (IUF) 120-hour Neuronal Morphology Assay for Neurite Length (NPC4) (AID 2284302). Summed up: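 hNPC spheres (0.3 mm, fetal brain GW 16-19) on PDL/laminin, DMEM:F12 3:1 + 1% N2, 37C 5% CO2; 7 concs + solvent control, day 0-5, half medium change d3; fix 120 h, TUBB3 ICC, mean neurite length um vs DMSO.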

The nature of test [15]: IUF_NPC5_oligodendrocyte_differentiation_120hr: Leibniz Research Institute for Environmental Medicine (IUF) 120-hour Oligodendrocyte Differentiation Assay (NPC5) (AID 2284304; active = hit-call score of the fitted dose curve at least 0.9, where 1 is the maximum;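 note: primary human fetal neural progenitor spheres plated to migrate and differentiate; share of O4-positive cells among Hoechst nuclei found by CNN image analysis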). Summed up:
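After plating on poly-D-lysine/laminin, fetal-derived hNPC spheres differentiated for 120 h at 37C in compound-containing N2 medium, refreshed by half on day 3. O4 immunostaining over Hoechst nuclei in the migration zone gave oligodendrocyte percentage relative to DMSO.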

Test [16] can be described thus: IUF_NPC4_neurite_area_120hr: Leibniz Research Institute for Environmental Medicine (IUF) 120-hour Neuronal Morphology Assay for Neurite Area (NPC4) (AID 2284305; active = hit-call score of the fitted dose curve at least 0.9, where 1 is the maximum). Summed up: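 hNPC spheres on PDL/laminin, N2 medium, 37C/5% CO2; dosed day 0, half-medium refresh day 3; fixed 120 h; TUBB3/Hoechst ICC, high-content imaging; neurite area = mean pixels per neuron (nuclei excluded); DMSO baseline, max 0.1%.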

Test [17] is described as follows: IUF_NPC2-5_cytotoxicity_72hr: Cytotoxicity Assessment at 72 hours in the Leibniz Research Institute for Environmental Medicine (IUF) Neural Progenitor Cell Migration and Differentiation Assay for Cytotoxicity (NPC2-5) (AID 2284306; active = hit-call score of the fitted dose curve at least 0.9, where 1 is the maximum;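 note: LDH release into supernatant measured by resorufin fluorescence marking membrane damage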). In a few lines:
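hNPC spheres (0.3 mm), PDL/laminin, DMEM/F12 3:1 + 1% N2; cpd from d0, 7 concs + SC, DMSO max 0.1%; half-medium refresh d3. Readout: supernatant LDH via resorufin fluorescence (RFU), 72 h; gain-of-signal fit.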

Test [18] in a line: IUF_NPC2-5_cytotoxicity_120hr: Cytotoxicity Assessment at 120 hours in the Leibniz Research Institute for Environmental Medicine (IUF) Neural Progenitor Cell Migration and Differentiation Assay (NPC2-5) (AID 2284307; active = hit-call score of the fitted dose curve at least 0.9, where 1 is the maximum). Summed up: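 Membrane-integrity loss is quantified by LDH in supernatant after five days of exposure of migrating, differentiating human fetal NPC spheres; seven serially diluted concentrations are tested with DMSO kept at or below 0.1%.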

Inconclusive results are not listed. Where a structure was tested more than once in an assay, its records may differ in their call. Active and inactive are the calls of the source. Rule for the calls, unless noted: active = hit-call score of the fitted dose curve at least 0.9, where 1 is the maximum; inactive = score below 0.9.

Chain of E-selectin (Homo sapiens) (P16581 whole entry, looked up): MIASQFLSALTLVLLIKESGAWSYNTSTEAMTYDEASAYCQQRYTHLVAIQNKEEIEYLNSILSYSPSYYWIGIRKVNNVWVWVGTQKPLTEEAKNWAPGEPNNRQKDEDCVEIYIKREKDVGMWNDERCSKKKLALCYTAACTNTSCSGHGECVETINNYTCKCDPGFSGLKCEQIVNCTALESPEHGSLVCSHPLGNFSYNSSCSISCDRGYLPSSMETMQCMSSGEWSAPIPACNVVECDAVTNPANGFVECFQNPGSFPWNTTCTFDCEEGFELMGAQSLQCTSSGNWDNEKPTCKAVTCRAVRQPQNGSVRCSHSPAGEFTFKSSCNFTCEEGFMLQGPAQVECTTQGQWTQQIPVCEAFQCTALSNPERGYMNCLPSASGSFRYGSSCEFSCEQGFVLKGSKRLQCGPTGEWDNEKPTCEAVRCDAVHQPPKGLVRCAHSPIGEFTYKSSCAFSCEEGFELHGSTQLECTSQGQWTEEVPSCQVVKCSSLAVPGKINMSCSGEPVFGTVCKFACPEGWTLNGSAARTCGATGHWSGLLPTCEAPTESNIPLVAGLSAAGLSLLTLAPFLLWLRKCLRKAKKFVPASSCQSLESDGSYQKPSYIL

`O=C(O)C(F)(F)C(F)(F)C(=O)O`: the outcome was “inactive” in test [1]; “inactive” with CD40, CD40 (gene 958); “inactive” in test [2]; “inactive” in [3]; “inactive” in test [4]; “inactive” in test [5]. Further, the outcome in test [6] is “inactive”; in test [7] it was “inactive”; in test [8], “inactive”; with CD69, CD69 (gene 969) it was “inactive”.

As to `O=S(=O)(F)C(F)(F)C(F)(F)C(F)(F)C(F)(F)C(F)(F)C(F)(F)C(F)(F)C(F)(F)F`, the outcome is “inactive” in test [1]; “inactive” in the test with CD40, CD40 (gene 958); “inactive” in [2]; “inactive” in test [3]; “inactive” in test [4]; “inactive” in test [5]. Also, the outcome is “inactive” in test [6]; “inactive” in [7]; “inactive” in [8]; “inactive” with CD69, CD69 (gene 969).

As for `CO/N=C(/C(=O)OC)c1ccccc1COc1ccccc1C`, the outcome in test [9], in test [12], in [14], in test [16], in [17] and in test [18] was inactive. The AC50 (in general, the midpoint of the concentration-response curve, whichever way the signal moves) was 22.9 µM (active) in test [10], 21 µM (active) in test [11], 2.33 µM (active) in [13] and 13.9 µM (active) in [15].

Consider `OCC(F)(F)OC(F)(F)C(F)(F)OC(F)(F)C(F)(F)OC(F)(F)CO`, for which the AC50 is 33.8 µM (active) in test [1]; 30 µM (active) with CD40, CD40 (gene 958); 8.46 µM (active) in test [2]; 5.2 µM (active) in [4]; 24.7 µM (active) in test [6]; 4.54 µM (active) in test [8]. The outcome in [1] is “inactive”; in the test with CD40, CD40 (gene 958) it was “inactive”; in test [2], “inactive”; in test [3] it was “inactive”; in [4] it was “inactive”; in test [5], “inactive”. In addition, the outcome in [6] was “inactive”; in test [7], “inactive”; in test [8], “inactive”; in the test with CD69, CD69 (gene 969), “inactive”.

Consider `O=S1(=O)OCC2C(CO1)C1(Cl)C(Cl)=C(Cl)C2(Cl)C1(Cl)Cl` (stereo unspecified), for which the result in test [9], in test [10], in test [11], in [12], in test [13] and in test [14] was inactive. Besides, the outcome in test [16], in test [17] and in [18] was inactive. In addition, the concentration at half-maximal activity (AC50) in test [15] is 0.403 µM (active).

Turning to `CCCCC(CC)COP(=O)(Oc1ccccc1)Oc1ccccc1` (stereo unspecified), the outcome in [9], in test [10], in test [11], in [12], in [13] and in test [14] was inactive. Moreover, the result in test [15], in test [16], in test [17] and in [18] was inactive.
